Results: the supplement of paper PMC3545927
The other results are listed elsewhere or left out. The true hit rate is not given.

Biological target: furin, P09958
Experiment: furin cleavage Z-score vs untreated control; higher = more cleavage, active = 3.5 or more, inactive = 1 or less, 8 variable residues between constant flanks
In short: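 Read counts from sequencing released DNA gave abundance for each bead-bound 8-mer peptide–cDNA fusion cut by purified furin over 7.5, 15 or 30 min. The cleavage Z-score compares log counts with furin-free reactions after lowess adjustment and median absolute deviation scaling.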
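Further: purified furin at 1:10 enzyme:substrate in 50 mM HEPES pH 7.5.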

Sequence of furin, P09958 (P09958 whole entry): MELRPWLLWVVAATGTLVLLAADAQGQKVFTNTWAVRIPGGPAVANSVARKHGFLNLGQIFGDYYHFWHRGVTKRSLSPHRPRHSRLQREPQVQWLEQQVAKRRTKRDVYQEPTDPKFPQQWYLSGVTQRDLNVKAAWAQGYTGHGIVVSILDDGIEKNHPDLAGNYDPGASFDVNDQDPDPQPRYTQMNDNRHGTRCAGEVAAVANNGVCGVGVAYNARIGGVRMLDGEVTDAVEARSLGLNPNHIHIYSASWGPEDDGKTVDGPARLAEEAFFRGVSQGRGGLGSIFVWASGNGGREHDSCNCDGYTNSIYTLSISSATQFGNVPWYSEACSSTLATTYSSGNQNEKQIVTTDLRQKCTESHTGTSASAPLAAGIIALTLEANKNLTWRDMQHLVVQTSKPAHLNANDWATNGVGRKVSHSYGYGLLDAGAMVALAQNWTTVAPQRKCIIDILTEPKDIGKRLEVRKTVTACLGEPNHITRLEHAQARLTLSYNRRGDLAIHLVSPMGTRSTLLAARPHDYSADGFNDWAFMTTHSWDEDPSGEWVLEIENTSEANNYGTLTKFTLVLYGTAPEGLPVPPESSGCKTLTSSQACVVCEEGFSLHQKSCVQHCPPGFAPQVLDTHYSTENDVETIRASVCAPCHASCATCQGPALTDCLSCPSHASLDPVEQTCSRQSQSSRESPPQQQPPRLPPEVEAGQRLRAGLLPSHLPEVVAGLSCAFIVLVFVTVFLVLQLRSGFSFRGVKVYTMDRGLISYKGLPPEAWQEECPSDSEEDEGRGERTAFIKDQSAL

Sequence | furin cleavage Z-score (7.5 min) | furin cleavage Z-score (15 min) | furin cleavage Z-score (30 min)
CAEVVTYTWVAGNASASA [HC157] | -1.14 (inactive) | -2.61 (inactive) | -1.31 (inactive)
CAASRCWVAMAGNASASA [HC278] | 1.39 | -0.873 (inactive) | 1.5
CAVRRRVQRMAGNASASA [FS-1662] | 9.65 (active) | 8.64 (active) | 6.99 (active)
CAVRRRSVQQAGNASASA [FS-2856] | 3.6 (active) | 4.13 (active) | 4.51 (active)
CAVVARSVNGAGNASASA [FS-1816] | -0.0409 (inactive) | 0.74 (inactive) | 1.63
CAVRRRAADQAGNASASA [FS-3143] | -0.697 (inactive) | 0.216 (inactive) | 1.49
CAGEGAVQWMAGNASASA [HC1115] | -1.9 (inactive) | -0.502 (inactive) | -1.06 (inactive)
CAEIPCHRPSAGNASASA [HC2324] | 1.27 | 0.0659 (inactive) | -0.381 (inactive)
CARRFRPRRFAGNASASA [FS-1072] | 9 (active) | 10.6 (active) | 9.46 (active)
CARRFRPRRSAGNASASA [FS-1073] | 10.2 (active) | 9.93 (active) | 8.02 (active)
CARRFRAALGAGNASASA [FS-3046] | -0.151 (inactive) | -1.57 (inactive) | 1.09
CALHQRVRRFAGNASASA [FS-820] | 8.84 (active) | 10.6 (active) | 9.12 (active)
CALRTRPRRFAGNASASA [FS-58] | 10.2 (active) | 12.6 (active) | 10.4 (active)
CAPGQRVEFLAGNASASA [HC1469] | -0.0222 (inactive) | -0.699 (inactive) | -1.16 (inactive)
CARRFAQALPAGNASASA [HC1300] | 0.481 (inactive) | 1.31 | -0.76 (inactive)
CATTPLSGSWAGNASASA [HC44] | -0.768 (inactive) | -0.103 (inactive) | 0.0356 (inactive)
CASTPCSAHQAGNASASA [HC2582] | -0.092 (inactive) | -1.41 (inactive) | -0.516 (inactive)
CAMETKLITWAGNASASA [HC650] | -0.69 (inactive) | -0.554 (inactive) | -0.78 (inactive)
CAISQAEAALAGNASASA [HC531] | -1.47 (inactive) | -0.433 (inactive) | -1.7 (inactive)
CAVVCCIMSYAGNASASA [HC105] | 1.49 | 0.708 (inactive) | 1.08
CAYRGRCRKSAGNASASA [FS-923] | 0.471 (inactive) | 1.55 | 0.866 (inactive)
CAYRGRHRRFAGNASASA [FS-152] | 5.94 (active) | 6.27 (active) | 6.98 (active)

Sequence | furin cleavage Z-score (7.5 min) | furin cleavage Z-score (15 min) | furin cleavage Z-score (30 min)
CAKLRRNRRSAGNASASA [FS-1221] | 5.36 (active) | 6.08 (active) | 4.35 (active)
CATAQGMKRSAGNASASA [FS-725] | 1.25 | 1.19 | -0.124 (inactive)
CAHTQRNRRSAGNASASA [FS-799] | 11.3 (active) | 12.6 (active) | 10.4 (active)
CATVSGFVSLAGNASASA [HC358] | 0.667 (inactive) | -0.762 (inactive) | 1.14
CAEDEVPCHRAGNASASA [HC2451] | 1.14 | 0.677 (inactive) | 1.09
CAPLTRSKRDAGNASASA [FS-700] | 15 (active) | 15 (active) | 10.2 (active)
CANWAKVLVVAGNASASA [HC344] | 0.338 (inactive) | -0.0162 (inactive) | 1.26
CAPLTNSRGEAGNASASA [HC1503] | -0.174 (inactive) | -0.452 (inactive) | 1.07
CAPRAKVKREAGNASASA [FS-281] | 11.8 (active) | 10.8 (active) | 7.73 (active)
CANRERSKRDAGNASASA [FS-182] | 13.6 (active) | 14.6 (active) | 10.7 (active)
CAQGYKVLVLAGNASASA [HC784] | -0.106 (inactive) | -0.421 (inactive) | -0.768 (inactive)
CATRSRSERDAGNASASA [FS-884] | 2.38 | 3.17 | 0.745 (inactive)
CAGGGRSKRDAGNASASA [FS-997] | 12.9 (active) | 11.9 (active) | 8.83 (active)
CATRCHCGAEAGNASASA [HC1174] | -0.133 (inactive) | -0.874 (inactive) | -0.744 (inactive)
CAHDSPDAELAGNASASA [HC1270] | -0.658 (inactive) | -0.493 (inactive) | -0.66 (inactive)
CAVVCCSMCYAGNASASA [HC2080] | 0.362 (inactive) | -0.833 (inactive) | 2.39
CAPRALRKRDAGNASASA [FS-1603] | 9.96 (active) | 9.61 (active) | 8.35 (active)
CAKERRSKRDAGNASASA [FS-934] | 12.1 (active) | 12.8 (active) | 8.75 (active)
CAQEVRSKRDAGNASASA [FS-622] | 14.6 (active) | 15.6 (active) | 10.9 (active)
CAREKKADRDAGNASASA [FS-2913] | 0.241 (inactive) | -0.361 (inactive) | -1.01 (inactive)
CAQWHLSKRDAGNASASA [FS-485] | 0.736 (inactive) | 2.32 | 1.82
